Common to all, as to experiment: DAPPL (digital affinity profiling via proximity ligation, sequencing); 10 mM Tris-HCl pH 7.5, 50 mM NaCl, 1 mM DTT, 4% glycerol, room temperature, 30 min; GST-TFs on glutathione beads, 16-mer random dsDNA library, 0.1% formaldehyde crosslink after washing; high values mean tight binding
One test deals with T1, FEV (Homo sapiens, UniProt Q99581 1-238).
T1 sequence: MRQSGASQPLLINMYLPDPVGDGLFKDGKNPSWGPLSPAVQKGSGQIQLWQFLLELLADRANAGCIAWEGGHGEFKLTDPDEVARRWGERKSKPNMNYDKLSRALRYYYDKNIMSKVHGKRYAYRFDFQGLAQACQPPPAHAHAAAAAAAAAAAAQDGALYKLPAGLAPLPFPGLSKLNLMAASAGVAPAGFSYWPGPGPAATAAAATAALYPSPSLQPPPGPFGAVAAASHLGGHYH
The conditions noted are these: protein: recombinant; tags: N-terminal GST; dsDNA, one strand shown. An outline of the steps: (§1)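 Pools were built from human transcription factors expressed in yeast as GST fusions, captured on glutathione beads and DNA-barcoded, along with a tag-only sample. Incubation with 200 nmole of a 16-mer random double-stranded DNA library lasted 30 min at room temperature in Tris/NaCl/DTT/glycerol buffer, and was followed by washing, 0.1% formaldehyde crosslinking, proximity ligation, PCR amplification and Illumina NextSeq500 sequencing. Binding signal is the quotient of each hexamer's read frequency for a factor and its frequency for the tag-only sample.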

A further test has as its target ETV5 (Homo sapiens, UniProt P41161 1-510). The note with it: protein: recombinant; tags: N-terminal GST; dsDNA, one strand shown. An outline of the steps:
as §1

Another test concerns the target HSF1 (Homo sapiens, UniProt Q00613 1-529). The note with it: protein: recombinant; tags: N-terminal GST; chain copies: 3; dsDNA, one strand shown. The method, boiled down: as §1
The target in another test is T2, SPIC (Homo sapiens, UniProt Q8N5J4 1-248).
T2 sequence: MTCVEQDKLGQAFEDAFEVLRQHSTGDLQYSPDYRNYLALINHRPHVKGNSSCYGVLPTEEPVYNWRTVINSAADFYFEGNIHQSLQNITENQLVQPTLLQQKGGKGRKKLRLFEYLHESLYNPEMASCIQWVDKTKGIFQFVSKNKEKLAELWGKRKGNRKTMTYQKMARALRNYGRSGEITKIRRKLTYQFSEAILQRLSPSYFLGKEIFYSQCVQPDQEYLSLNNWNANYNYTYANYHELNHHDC
The conditions noted are these: protein: recombinant; tags: N-terminal GST; dsDNA, one strand shown. The method, boiled down: as §1

The target in a further test is ELF4 (Homo sapiens, UniProt Q99607 1-663). The note with it: protein: recombinant; tags: N-terminal GST; dsDNA, one strand shown. The method, boiled down:
as §1

For the next test, the target named is T3, ELK4 (Homo sapiens, UniProt P28324-2 1-405).
T3 sequence: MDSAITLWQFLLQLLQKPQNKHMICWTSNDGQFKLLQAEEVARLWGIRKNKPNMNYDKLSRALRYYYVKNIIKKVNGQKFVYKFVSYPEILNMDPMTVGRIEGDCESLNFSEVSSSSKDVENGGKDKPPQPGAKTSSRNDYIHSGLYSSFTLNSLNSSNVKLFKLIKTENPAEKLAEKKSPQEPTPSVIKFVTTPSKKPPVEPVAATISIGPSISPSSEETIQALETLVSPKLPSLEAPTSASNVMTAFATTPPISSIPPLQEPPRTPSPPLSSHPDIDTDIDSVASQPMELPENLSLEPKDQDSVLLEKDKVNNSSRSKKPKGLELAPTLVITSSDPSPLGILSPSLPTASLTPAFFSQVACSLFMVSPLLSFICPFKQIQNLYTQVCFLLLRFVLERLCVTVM
The conditions noted are these: protein: recombinant; tags: N-terminal GST; dsDNA, one strand shown. The method, boiled down:
as §1

In a further test the target is T4, ETV2 (Homo sapiens, UniProt O00321 1-342).
T4 sequence: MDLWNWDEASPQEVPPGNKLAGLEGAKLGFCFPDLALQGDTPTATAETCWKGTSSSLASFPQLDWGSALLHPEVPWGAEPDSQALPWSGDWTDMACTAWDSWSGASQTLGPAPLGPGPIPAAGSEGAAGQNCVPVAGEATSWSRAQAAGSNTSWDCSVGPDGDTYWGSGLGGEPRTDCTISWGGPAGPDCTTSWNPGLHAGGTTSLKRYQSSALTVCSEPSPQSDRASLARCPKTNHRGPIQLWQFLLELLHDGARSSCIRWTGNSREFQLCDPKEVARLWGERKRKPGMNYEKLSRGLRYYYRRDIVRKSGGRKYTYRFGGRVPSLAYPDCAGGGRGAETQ
The conditions noted are these: protein: recombinant; tags: N-terminal GST; dsDNA, one strand shown. An outline of the steps:
as §1

The target of a further test is T5, ELF3 (Homo sapiens, UniProt P78545 1-371).
T5 sequence: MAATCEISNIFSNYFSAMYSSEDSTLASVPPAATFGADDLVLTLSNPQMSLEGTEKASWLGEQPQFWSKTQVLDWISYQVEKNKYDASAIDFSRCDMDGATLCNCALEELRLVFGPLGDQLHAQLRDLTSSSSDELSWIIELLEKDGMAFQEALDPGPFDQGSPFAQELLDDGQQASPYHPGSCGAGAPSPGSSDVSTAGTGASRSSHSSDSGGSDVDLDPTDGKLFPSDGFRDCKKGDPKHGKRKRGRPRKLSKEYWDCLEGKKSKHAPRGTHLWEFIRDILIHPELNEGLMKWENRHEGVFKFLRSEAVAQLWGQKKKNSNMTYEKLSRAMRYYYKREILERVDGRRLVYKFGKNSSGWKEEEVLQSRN
The note with it: protein: recombinant; tags: N-terminal GST; dsDNA, one strand shown. An outline of the steps: as §1

The target of the next test is CRX (Homo sapiens, UniProt O43186 1-299). The conditions noted are these: protein: recombinant; tags: N-terminal GST; dsDNA, one strand shown. An outline of the steps: as §1
The target of the next test is ETV1 (Homo sapiens, UniProt P50549 1-477). The conditions noted are these: protein: recombinant; tags: N-terminal GST; dsDNA, one strand shown. The method, boiled down: as §1
The target of a further test is T6, ERF (Homo sapiens, UniProt P50548 1-548).
T6 sequence: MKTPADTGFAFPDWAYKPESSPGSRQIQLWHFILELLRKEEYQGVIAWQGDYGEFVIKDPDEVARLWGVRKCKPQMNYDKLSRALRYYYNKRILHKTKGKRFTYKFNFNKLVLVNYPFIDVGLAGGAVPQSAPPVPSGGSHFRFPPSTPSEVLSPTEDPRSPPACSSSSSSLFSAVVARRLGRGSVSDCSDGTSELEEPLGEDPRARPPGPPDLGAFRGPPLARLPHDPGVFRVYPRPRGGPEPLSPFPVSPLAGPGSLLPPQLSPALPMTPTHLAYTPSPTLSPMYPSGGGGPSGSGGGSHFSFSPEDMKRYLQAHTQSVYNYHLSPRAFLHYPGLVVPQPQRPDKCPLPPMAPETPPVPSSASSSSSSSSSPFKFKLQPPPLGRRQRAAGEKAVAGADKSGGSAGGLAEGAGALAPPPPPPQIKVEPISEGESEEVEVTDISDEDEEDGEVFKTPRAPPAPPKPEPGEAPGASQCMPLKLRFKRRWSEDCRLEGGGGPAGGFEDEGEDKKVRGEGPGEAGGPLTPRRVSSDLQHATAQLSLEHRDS
The note with it: protein: recombinant; tags: N-terminal GST; dsDNA, one strand shown. An outline of the steps: as §1

The target of the next test is T7, ETV3L (Homo sapiens, UniProt Q6ZN32 1-361).
T7 sequence: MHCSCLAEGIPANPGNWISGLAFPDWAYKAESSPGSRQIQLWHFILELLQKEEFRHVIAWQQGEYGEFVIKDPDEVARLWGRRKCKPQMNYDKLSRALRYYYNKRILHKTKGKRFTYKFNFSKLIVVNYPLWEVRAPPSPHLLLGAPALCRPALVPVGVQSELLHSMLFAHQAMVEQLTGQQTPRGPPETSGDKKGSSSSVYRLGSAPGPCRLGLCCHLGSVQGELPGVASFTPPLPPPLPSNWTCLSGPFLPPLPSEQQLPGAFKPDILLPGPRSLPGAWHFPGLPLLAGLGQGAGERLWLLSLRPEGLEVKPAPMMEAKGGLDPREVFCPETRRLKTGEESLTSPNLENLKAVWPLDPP
The conditions noted are these: protein: recombinant; tags: N-terminal GST; dsDNA, one strand shown. An outline of the steps: as §1

Another test deals with T8, ETS2 (Homo sapiens, UniProt P15036 1-469).
T8 sequence: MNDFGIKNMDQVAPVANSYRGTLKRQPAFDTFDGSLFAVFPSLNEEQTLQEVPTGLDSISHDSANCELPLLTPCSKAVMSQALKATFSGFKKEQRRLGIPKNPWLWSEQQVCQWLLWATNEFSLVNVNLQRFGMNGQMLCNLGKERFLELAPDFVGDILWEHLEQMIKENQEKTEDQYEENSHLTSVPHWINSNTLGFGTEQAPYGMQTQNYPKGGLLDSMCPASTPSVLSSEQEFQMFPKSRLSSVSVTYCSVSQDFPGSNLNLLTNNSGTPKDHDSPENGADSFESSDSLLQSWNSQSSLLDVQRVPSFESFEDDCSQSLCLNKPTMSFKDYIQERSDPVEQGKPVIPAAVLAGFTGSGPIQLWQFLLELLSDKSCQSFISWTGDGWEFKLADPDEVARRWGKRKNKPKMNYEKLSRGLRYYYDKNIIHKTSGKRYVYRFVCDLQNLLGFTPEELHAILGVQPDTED
The conditions noted are these: protein: recombinant; tags: N-terminal GST; dsDNA, one strand shown. The method, boiled down:
as §1

The target of a further test is T9, SPDEF (Homo sapiens, UniProt O95238 1-335).
T9 sequence: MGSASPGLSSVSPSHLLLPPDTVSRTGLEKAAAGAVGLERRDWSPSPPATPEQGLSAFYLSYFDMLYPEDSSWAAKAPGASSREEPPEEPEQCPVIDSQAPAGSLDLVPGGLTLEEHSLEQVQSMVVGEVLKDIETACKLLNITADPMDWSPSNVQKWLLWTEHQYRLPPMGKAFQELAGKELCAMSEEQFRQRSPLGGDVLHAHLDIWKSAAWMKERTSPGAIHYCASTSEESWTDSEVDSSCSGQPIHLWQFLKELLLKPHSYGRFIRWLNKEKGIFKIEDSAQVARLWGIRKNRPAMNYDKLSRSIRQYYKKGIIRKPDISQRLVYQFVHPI
The conditions noted are these: protein: recombinant; tags: N-terminal GST; dsDNA, one strand shown. An outline of the steps:
as §1

The next test concerns the target T10, ETV7 (Homo sapiens, UniProt Q9Y603 1-341).
T10 sequence: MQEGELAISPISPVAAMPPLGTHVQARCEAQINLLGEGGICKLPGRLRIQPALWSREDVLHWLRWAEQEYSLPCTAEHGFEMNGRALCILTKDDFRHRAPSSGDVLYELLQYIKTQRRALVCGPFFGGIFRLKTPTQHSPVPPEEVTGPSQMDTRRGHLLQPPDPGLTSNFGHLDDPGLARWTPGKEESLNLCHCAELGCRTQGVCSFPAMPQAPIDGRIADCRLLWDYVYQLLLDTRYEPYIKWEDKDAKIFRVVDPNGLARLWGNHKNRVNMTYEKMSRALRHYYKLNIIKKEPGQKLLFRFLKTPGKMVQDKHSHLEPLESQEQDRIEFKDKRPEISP
The note with it: protein: recombinant; tags: N-terminal GST; dsDNA, one strand shown. The method, boiled down:
as §1

For another test, the target named is T11, ELF5 (Homo sapiens, UniProt Q9UKW6-2 1-255).
T11 sequence: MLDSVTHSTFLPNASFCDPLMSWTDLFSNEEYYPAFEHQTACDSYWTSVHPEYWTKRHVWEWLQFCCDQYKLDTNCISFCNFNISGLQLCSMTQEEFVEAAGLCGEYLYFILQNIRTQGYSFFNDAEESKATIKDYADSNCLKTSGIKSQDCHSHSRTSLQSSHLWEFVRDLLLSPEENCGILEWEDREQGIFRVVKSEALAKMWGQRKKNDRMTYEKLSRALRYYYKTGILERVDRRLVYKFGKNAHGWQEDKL
The conditions noted are these: protein: recombinant; tags: N-terminal GST; dsDNA, one strand shown. The method, boiled down: as §1

The target of the next test is T12, ETV3 (Homo sapiens, UniProt P41162-2 1-143).
T12 sequence: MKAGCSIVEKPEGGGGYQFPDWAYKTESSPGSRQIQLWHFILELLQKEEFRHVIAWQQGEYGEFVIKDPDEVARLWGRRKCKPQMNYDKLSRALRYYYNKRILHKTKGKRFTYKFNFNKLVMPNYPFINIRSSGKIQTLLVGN
The note with it: protein: recombinant; tags: N-terminal GST; dsDNA, one strand shown. An outline of the steps: as §1

In a further test the target is ETV6 (Homo sapiens, UniProt P41212 1-452). The conditions noted are these: protein: recombinant; tags: N-terminal GST; dsDNA, one strand shown. The method, boiled down:
as §1

The values that follow come from publication PMC7862700, “An all-to-all approach to the identification of sequence-specific readers for epigenetic DNA modifications on cytosine”.

Chain of ETV5 (P41161 whole entry): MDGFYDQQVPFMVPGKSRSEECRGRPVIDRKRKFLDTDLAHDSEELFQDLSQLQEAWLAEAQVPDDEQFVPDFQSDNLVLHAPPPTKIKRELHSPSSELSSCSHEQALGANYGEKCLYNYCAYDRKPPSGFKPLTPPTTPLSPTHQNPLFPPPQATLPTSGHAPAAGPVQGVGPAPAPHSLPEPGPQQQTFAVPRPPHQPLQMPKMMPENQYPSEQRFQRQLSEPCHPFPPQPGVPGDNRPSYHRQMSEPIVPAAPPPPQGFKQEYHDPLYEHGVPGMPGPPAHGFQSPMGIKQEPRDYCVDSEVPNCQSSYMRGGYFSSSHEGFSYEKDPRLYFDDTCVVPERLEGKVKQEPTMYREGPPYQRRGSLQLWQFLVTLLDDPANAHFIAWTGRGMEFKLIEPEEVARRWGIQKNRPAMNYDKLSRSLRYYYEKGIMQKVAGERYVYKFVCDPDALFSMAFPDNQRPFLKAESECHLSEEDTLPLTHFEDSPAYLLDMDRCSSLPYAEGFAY
Chain of ELF4 (Q99607 whole entry): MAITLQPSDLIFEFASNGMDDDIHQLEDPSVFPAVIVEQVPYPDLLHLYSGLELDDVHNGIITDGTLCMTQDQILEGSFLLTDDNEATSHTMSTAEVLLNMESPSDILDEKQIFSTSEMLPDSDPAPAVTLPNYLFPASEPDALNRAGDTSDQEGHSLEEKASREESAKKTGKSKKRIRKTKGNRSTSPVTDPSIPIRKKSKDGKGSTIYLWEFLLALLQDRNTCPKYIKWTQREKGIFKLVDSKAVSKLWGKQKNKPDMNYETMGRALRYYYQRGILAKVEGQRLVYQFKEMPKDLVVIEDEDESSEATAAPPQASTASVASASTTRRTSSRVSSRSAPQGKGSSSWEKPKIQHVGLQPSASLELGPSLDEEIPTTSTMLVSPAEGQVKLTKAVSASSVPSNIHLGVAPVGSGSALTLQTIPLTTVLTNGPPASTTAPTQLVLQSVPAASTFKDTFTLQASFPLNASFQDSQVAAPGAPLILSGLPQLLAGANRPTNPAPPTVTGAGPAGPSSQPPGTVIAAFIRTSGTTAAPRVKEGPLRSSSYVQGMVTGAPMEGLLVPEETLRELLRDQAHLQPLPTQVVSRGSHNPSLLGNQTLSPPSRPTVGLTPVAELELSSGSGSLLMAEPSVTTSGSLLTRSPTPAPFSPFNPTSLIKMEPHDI
Chain of ETV1 (P50549 whole entry): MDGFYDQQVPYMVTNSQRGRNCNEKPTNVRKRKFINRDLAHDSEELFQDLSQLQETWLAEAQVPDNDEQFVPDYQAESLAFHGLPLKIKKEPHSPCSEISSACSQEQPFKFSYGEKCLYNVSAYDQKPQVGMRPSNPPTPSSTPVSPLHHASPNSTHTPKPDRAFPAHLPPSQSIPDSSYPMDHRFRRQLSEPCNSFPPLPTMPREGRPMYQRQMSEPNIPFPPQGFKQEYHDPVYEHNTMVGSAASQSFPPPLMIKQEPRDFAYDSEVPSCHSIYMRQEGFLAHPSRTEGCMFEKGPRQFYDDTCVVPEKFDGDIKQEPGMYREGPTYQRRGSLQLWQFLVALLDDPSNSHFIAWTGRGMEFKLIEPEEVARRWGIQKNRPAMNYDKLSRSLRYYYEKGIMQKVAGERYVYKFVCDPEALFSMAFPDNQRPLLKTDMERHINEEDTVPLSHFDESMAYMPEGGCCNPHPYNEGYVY
Chain of HSF1 (Q00613 whole entry): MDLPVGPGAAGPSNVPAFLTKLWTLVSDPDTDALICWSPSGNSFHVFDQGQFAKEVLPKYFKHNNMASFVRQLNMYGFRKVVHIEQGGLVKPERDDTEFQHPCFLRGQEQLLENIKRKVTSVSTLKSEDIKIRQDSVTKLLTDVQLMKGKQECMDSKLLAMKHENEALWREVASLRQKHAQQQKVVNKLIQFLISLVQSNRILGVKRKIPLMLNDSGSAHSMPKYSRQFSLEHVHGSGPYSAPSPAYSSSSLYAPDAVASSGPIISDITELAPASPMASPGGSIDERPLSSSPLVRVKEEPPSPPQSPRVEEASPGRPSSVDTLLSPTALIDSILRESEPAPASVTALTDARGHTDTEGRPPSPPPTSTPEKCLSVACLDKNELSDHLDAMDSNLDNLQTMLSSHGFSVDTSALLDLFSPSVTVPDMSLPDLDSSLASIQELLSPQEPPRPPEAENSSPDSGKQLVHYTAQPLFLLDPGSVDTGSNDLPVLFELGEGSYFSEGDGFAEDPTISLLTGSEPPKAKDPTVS
Chain of CRX (O43186 whole entry): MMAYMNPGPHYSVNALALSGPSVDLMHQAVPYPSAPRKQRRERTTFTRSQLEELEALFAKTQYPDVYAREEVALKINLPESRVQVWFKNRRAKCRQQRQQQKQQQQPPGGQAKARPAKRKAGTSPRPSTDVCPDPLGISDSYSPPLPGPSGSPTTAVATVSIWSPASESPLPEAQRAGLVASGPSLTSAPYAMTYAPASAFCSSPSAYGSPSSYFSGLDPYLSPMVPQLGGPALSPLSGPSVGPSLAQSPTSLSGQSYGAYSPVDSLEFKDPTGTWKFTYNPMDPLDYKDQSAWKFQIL
Chain of ETV6 (P41212 whole entry): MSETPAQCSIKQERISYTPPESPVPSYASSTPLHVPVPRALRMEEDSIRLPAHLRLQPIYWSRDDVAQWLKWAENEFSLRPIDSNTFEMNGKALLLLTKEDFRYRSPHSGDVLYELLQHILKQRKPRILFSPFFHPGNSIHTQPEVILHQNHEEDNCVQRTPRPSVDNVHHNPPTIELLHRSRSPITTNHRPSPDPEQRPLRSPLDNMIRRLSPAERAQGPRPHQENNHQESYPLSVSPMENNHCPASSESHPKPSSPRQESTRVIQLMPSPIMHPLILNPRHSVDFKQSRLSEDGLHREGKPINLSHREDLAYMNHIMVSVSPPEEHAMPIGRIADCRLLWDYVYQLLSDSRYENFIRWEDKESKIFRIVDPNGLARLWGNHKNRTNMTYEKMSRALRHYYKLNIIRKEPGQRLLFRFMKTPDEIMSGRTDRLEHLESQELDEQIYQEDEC

Turning to TGTTAT, the binding signal is 1.34 fold enrichment (6-mer frequency, TF over GST control) with FEV; 1.34 fold enrichment (6-mer frequency, TF over GST control) with ETV5; 1.31 fold enrichment (6-mer frequency, TF over GST control) with HSF1; 1.45 fold enrichment (6-mer frequency, TF over GST control) with SPIC; 1.39 fold enrichment (6-mer frequency, TF over GST control) with ELF4; 1.35 fold enrichment (6-mer frequency, TF over GST control) with ELK4. In addition, the binding signal with ETV2 was 1.3 fold enrichment (6-mer frequency, TF over GST control); with ELF3, 1.35 fold enrichment (6-mer frequency, TF over GST control); in the test with CRX it was 1.4 fold enrichment (6-mer frequency, TF over GST control); with ETV1, 1.42 fold enrichment (6-mer frequency, TF over GST control); in the test with ERF, 1.47 fold enrichment (6-mer frequency, TF over GST control); with ETV3L it was 1.49 fold enrichment (6-mer frequency, TF over GST control). Besides, the binding signal with ETS2 was 1.34 fold enrichment (6-mer frequency, TF over GST control); with SPDEF, 1.41 fold enrichment (6-mer frequency, TF over GST control); with ETV7, 1.24 fold enrichment (6-mer frequency, TF over GST control); in the test with ELF5, 1.36 fold enrichment (6-mer frequency, TF over GST control); with ETV3, 1.32 fold enrichment (6-mer frequency, TF over GST control); in the test with ETV6, 1.39 fold enrichment (6-mer frequency, TF over GST control).
